FID counter: counter-screen for HCV NS3 helicase inhibitors: DNA intercalator displacement. inhibition, % at 7.9 µM. 290,000 tested, 0.17% active. DNA fluorescent intercalator displacement, fluorescence; in the data active means inhibition above about 37%;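 further: higher means more ethidium bromide displaced from hairpin DNA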
MEKK3 PB1 HTS: MEKK3-MEK5 PB1 interaction, increase or decrease | Q99759 | bead-based flow cytometry, Alexa488-MEK5 binding to MEKK3; actives lie on both sides; 0 = blocked by unlabeled MEK5, 100 = vehicle | binding response (% of control), % at 10 µM | 290,000 tested, 1.4% active | AID 1529;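 active means binding response more than 3 SD above or below the average of its plate-row segment, actives on both sides; inconclusive means wells at one plate position flagged as instrument error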;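 further: Alexa488 bead fluorescence after subtracting the streptavidin-only scavenger bead signal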
MEKK2wt PB1 HTS: raises or lowers MEK5 binding to wildtype human MEKK2 PB1 domain; Q9Y2U5; bead flow cytometry, Alexa488-MEK5 binding to MEKK2 WT; actives lie on both sides; binding response (% of control), % at 10 µM; 290,000 tested, 1.1% active; AID 1531; in the data active means binding response below about 67% or above about 130%; inconclusive means no clear call, values can overlap the other calls; inactive means in between
dFosB act-1: activators of mouse delta FosB homodimer; P13346; 340,000 tested, 0.99% active; purified delta FosB, TAMRA-CDK5 oligo fluorescence polarization; percent of positive-control signal above neutral wells; activation, % at 25 µM;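 active means mean activation above about 17%, with every replicate also reaching it, limit read from the data, passing the limit was not always enough; inconclusive means only one of the two conditions met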
Target sequence (P13346 whole entry, looked up): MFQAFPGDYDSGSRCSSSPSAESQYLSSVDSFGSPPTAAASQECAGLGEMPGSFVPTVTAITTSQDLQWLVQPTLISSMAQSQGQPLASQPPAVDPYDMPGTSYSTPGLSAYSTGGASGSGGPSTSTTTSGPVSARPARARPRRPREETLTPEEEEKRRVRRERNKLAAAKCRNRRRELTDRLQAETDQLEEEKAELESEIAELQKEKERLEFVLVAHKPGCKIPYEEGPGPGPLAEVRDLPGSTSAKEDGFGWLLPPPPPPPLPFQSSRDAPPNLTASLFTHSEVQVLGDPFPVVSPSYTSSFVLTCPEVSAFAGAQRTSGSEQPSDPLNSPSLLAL
MEKK2mut PB1 HTS: signal of MEK5 binding to mutant human MEKK2 PB1 domain | bead flow cytometry, Alexa488-MEK5 binding to MEKK2 mutant | percent response, % at 10 µM | 290,000 tested, 0.35% active | AID 1530; in the data active means percent response above about 24%, passing the limit was not always enough
dFosB act-2: activators of mouse delta FosB homodimer DNA binding; activation, % at 24.9 µM; shares compounds with dFosB act-1; AID 588690; 2,400 tested, under 10 active; purified delta FosB, TAMRA-CDK5 oligo fluorescence polarization; normalised: neutral wells 0, positive control 100;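 active means highest replicate activation at or above 34% and every replicate reaching that threshold; inconclusive means meets only one of the two criteria; inactive means meets neither criterion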;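 further: higher polarization means more probe DNA bound by delta FosB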
Hits are given with their value; . = inactive; ? = inconclusive; / = no result shown. In the library only some 2.9% were active in any assay of this set; here they are far more common.

SMILES | FID counter | MEKK3 PB1 HTS | MEKK2wt PB1 HTS | dFosB act-1 | MEKK2mut PB1 HTS | dFosB act-2
Cc1ccc(Cn2nc(C)c(NC(=O)CSc3n[nH]c(C)c3[N+](=O)[O-])c2C)cc1 | . | . | . | 30 | . | .
CCN(CC)CCNC(=O)c1ccc(NC(=O)/C=C/c2cc(OC)c(OC)c(OC)c2)cc1 | . | . | . | 52.4 | . | .
Cc1cc(OC(=O)c2cccc(Cl)c2)c([N+](=O)[O-])c(=O)[nH]1 | . | . | . | . | . | /
CC(=O)Nc1ccc(NC(=O)CSc2nc(N)c(NC(=O)c3ccccc3F)c(=O)[nH]2)cc1 | . | . | . | 17 | . | .
Cc1cccc(NC(=O)CCC(=O)Nc2nnc(C3CCCCC3)s2)c1 | . | . | . | 30.1 | . | .
Cc1csc(NC(=O)CCCNC(=O)c2ccc(Cl)cc2)n1 | / | / | / | . | / | /
CC1(C)N=c2ccc([N+](=O)[O-])c(N)c2=[N+]1[O-] | . | . | . | . | . | /
O=C(CN1C(=O)c2ccccc2S1(=O)=O)Nc1ccc(S(=O)(=O)N2CCCCCC2)cc1 | . | . | . | . | . | /
Cc1ccc(CNC(=O)c2ccc(NC(=O)C3=CSCCO3)cc2)cc1 | . | . | . | 27.6 | . | .
COc1cc(OC)c2c(-c3ccccc3)cc(=O)oc2c1C(CC(=O)N1CCOCC1)c1ccc(N(C)C)cc1 (configuration not stated) | / | . | . | . | . | /
COc1ccc2c(c1)CCc1c(C(=O)Nc3ccn(Cc4ccc(C)cc4)n3)noc1-2 | . | . | . | 27.8 | . | .
Cc1csc(NC(=O)COc2ccc3c(C)cc(=O)oc3c2)n1 | . | . | . | 54 | . | .
CS(=O)(=O)c1ccc2nc(NC(=O)c3cccc(NS(=O)(=O)c4ccc(F)c(F)c4)c3)sc2c1 | . | . | . | 29.0 | . | .
O=C(O)CN1C(=O)c2cccc3c(Br)ccc1c23 | . | . | . | . | . | /
Cc1cnc(NC(=O)c2cc3c(C)nn(Cc4ccccc4Cl)c3s2)s1 | . | . | . | 30.4 | . | .
CC1([N+](=O)[O-])COC(C=Cc2ccccc2)OC1 (configuration not stated) | / | / | / | . | / | /
O=C(Cn1nnc(-c2ccccc2)n1)NNC(=O)c1ccc(Br)cc1 | . | . | . | 36.4 | . | .
Cc1ccc(-n2nnc3c(=O)n(CC(=O)NCc4ccco4)cnc32)cc1 | . | . | . | . | . | /
O=C(COC(=O)/C=C/c1cccc(Br)c1)NCc1cccs1 | / | / | / | 45.6 | / | .
O=C(COC(=O)c1cc([N+](=O)[O-])ccc1NCc1ccccc1Cl)NCC(F)(F)F | . | . | . | 53.2 | . | .
CCCCOc1ccccc1NC(=O)Cn1c(-c2nonc2N)nc2ccccc21 | . | . | . | 74 | . | .
CCOC(=O)CC1C(=O)NCCN1c1nc2c(C)cccn2c(=O)c1/C=C1\SC(=S)N(CC(C)C)C1=O (configuration not stated) | . | . | . | / | . | /
NS(=O)(=O)c1ccc(CCNC(=O)CSc2nc3ccccc3c(=O)n2CCC(=O)N2CCCCC2)cc1 | . | . | . | . | . | /
Fc1ccc(Nc2nc(Oc3ccc4c(c3)OCO4)nc(N3CCOCC3)n2)c(F)c1 | . | . | . | 60.7 | . | .
CCc1ccc2c(c1)c1nnc(NN)nc1n2C | . | . | . | . | . | /
CCOc1ccccc1NC(=O)c1cc(C(=O)c2cc(Br)ccc2O)coc1=N | . | . | . | 33.0 | . | .
COc1ccc(NS(=O)(=O)c2cccc(C(=O)OCC(=O)Nc3cc(C)on3)c2)cc1 | . | . | . | 19.9 | . | .
COc1ccc(O)c(C(=O)c2cnn(C(=O)c3cccc(S(=O)(=O)N(C)C)c3)c2)c1 | / | / | / | 37 | / | .
CC1CC(C)CN(S(=O)(=O)c2ccc(C(=O)N3CCOCC3)cc2)C1 (configuration not stated) | . | . | . | . | . | /
